In PubChem BioAssay AID652104 (National Center for Advancing Translational Sciences (NCATS), 2013):
Several values for one entry are separate records, joined by “and”; a condition that tells them apart may be missing. Equal entries are not always repeated. The campaign covered roughly 410,000 compounds. About 7,200 (1.8%) were called active. Another 7% or so got no clear call; they are omitted. The call rests on the fitted dose curve; in most records, active means well fitted activation curve with a large enough effect; inconclusive means small, poorly fitted or top-dose-only effect, or another doubt; inactive means no such curve, though single readings can be large or run the other way. Shown is part of a subset that was picked to be rich in actives.

experiment: qHTS of TDP-43 Inhibitors; settings: TDP-43 expressing yeast growth rescue, BacTiter-Glo, 24 h; series mostly up to 46.1 µM; growth rescue (activation): at the top concentration; further: nearly all actives have a fitted effect of over 50% in size; on growth rescue (activation): % of control where 0% means no effect
In short: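 Luminescence from BacTiter-Glo reports growth of TDP-43-expressing yeast after 24 hr at 30 deg C with compound. Cells were raffinose-pregrown to mid-log, then seeded in galactose medium at OD600=0.02.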
Potency means the concentration at half of the fitted maximal effect.

Row | Compound | growth rescue (activation) | Potency
1 | COc1ccc(-n2cnc3cc(C(=O)NC4CCCC4)ccc32)cc1 | – | 28.2 µM (active) and 17.8 µM (active)
2 | Cc1cccc2nc(-c3ccc(Cl)s3)c(Nc3ccc4c(c3)OCCO4)n12 | 23.9% (inactive) | –
3 | COc1ccccc1CNc1nc2ccc(Cl)cc2n2cnnc12 | -9.41% (inactive) | –
4 | CCOCc1nnc(NC(=O)CCC2CCCCC2)s1 | 8.74% (inactive) | –
5 | Cc1cc(NC(=O)c2cccc(Cl)c2)ccc1-c1cc2ccccc2oc1=O | 0% (inactive) | –
6 | CCN(C(=O)CSc1ncnc2c1cnn2-c1ccccc1)C1CCS(=O)(=O)C1 (stereo not given) | -4.49% (inactive) | –
7 | CCN(CC)S(=O)(=O)c1ccc2nc(CSc3nnnn3-c3ccc(O)cc3)[nH]c2c1 | -14.7% (inactive) | –
8 | CC(=O)Oc1ccc(N(C(C)=O)S(=O)(=O)c2ccc3ccccc3c2)cc1Br | – | 12.6 µM (active)
9 | COc1ccc(C(=O)NC2(C(F)(F)F)NC(=O)N(CCCc3ccccc3)C2=O)c(OC)c1OC (stereo not given) | – | 20 µM (active)
10 | Cn1nccc1C(=O)NC1CCCc2c1cnn2-c1ccc(F)cc1F (stereo not given) | 10.7% (inactive) | –
11 | CC(C)Cc1ccc(-c2cc3nc(NCc4cccc(Cl)c4)ccn3n2)cc1 | 9.06% (inactive) | –
12 | COc1cc(C(=O)N2CCC(c3ccncc3)CC2)cc(OC)c1OC | -21.7% [at 9.22 µM] (inactive) | –
13 | CCC(C)N(C(=O)CSc1ncnc2c1cnn2-c1ccccc1)C1CCS(=O)(=O)C1 (stereo not given) | 21.9% (inactive) | –
14 | CC(C)CNc1ncnc2c1nnn2C | 12.5% (inactive) | –
15 | C=C(Br)Cn1c(CCCC)nc2ccccc21 | 7.28% (inactive) | –
16 | COc1cccc(-c2nnc(NC(=O)c3ccc(S(=O)(=O)N(CC(C)C)CC(C)C)cc3)o2)c1 | 3.66% (inactive) | –
17 | COc1ccc(Br)cc1C1CC(=O)Nc2c1c(C)nn2-c1nc(C)cc(C)n1 (stereo not given) | 10.5% [at 9.22 µM] (inactive) | –
18 | Cc1ccc(-c2nc(CS(=O)(=O)CC(=O)NCc3ccccc3Cl)c(C)o2)cc1 | 14.5% (inactive) | –
19 | COC(=O)c1sc(=S)n(-c2ccc(Cl)cc2)c1C | – | 12.6 µM (active)
20 | Cc1ccc(NC(=O)c2sc3nc(N)c(C#N)cc3c2N)cc1 | 1.81% (inactive) | –
21 | CCc1nccn1S(=O)(=O)c1cc(Br)ccc1Br | -1.87% (inactive) | –
22 | N#Cc1nc(/C=C/c2ccc(F)cc2)oc1NC1CCCCC1 | 7.58% (inactive) | –
23 | CCOc1cc2[nH]c(=O)n(Cc3ccc(C(=O)NCCN(CC)CC)cc3)c(=O)c2cc1OCC | 25.5% [at 9.22 µM] (inactive) | –
24 | CCn1nccc1C(=O)Nc1ccc(Cl)c(Cl)c1 | – | 17.8 µM (active)

Row | Compound | growth rescue (activation) | Potency
25 | CC1(C(=O)NCc2ccc(F)c(F)c2)Cc2c(-c3ccc4c(c3)OCO4)ccnc2O1 (stereo not given) | – | 35.5 µM (active)
26 | COc1cc(C(=O)NC(=S)NCc2ccco2)cc(OC)c1OC | -2.12% (inactive) | –
27 | Cc1cccc(C2CC(=O)Oc3c2c(=O)n(C)c2ccccc32)c1 (stereo not given) | -9.05% (inactive) | –
28 | CC1C(=O)N(Cc2cn(Cc3ccco3)nn2)CCS(=O)(=O)N1Cc1ccc(-c2cccc(CO)c2)cc1 (stereo not given) | 19.9% (inactive) | –
29 | CCOC(=O)C(=Cc1ccccc1)C(=O)c1ccccc1 | – | 6.31 µM (active)
30 | COc1ccc2c(c1)Cc1sc(NC(=O)c3ccccc3Br)nc1-2 | 28.2% (inactive) | –
31 | CCOC(=O)CSc1ncc(-c2cccc(Cl)c2)cn1 | -12.5% (inactive) | –
32 | CCOC(=O)c1scc(-c2ccc(C)cc2)c1S(=O)(=O)Nc1cc(C)ccc1C | 4.09% (inactive) | –
33 | COc1ccc(-c2nc(Cn3c(=O)cc(C)c4c(C)nn(-c5ccccc5)c43)c(C)o2)cc1OC | -1.69% (inactive) | –
34 | CCOc1ccccc1CNCc1c(C(=O)O)c(C)n(Cc2ccc(C)cc2)c1C | -8.38% (inactive) | –
35 | CC(=O)c1ccc(NC(c2ccc(F)cc2)c2nnc(-c3ccccc3)o2)cc1 (stereo not given) | 1.24% (inactive) | –
36 | COc1ccc(C2CC(=O)n3c(nc4ccccc43)S2)cc1OC (stereo not given) | -3.84% (inactive) | –
37 | Fc1ccc(-c2nn(-c3ccccc3Cl)c3c2cnc2ccccc23)cc1 | 14.3% (inactive) | –
38 | O=S(=O)(c1cccc(C(F)(F)F)c1)N1c2ccccc2-n2cccc2C1c1cccnc1 (stereo not given) | – | 25.1 µM (active)
39 | Cc1cc(NC(=O)CC(C)C)cc(-c2nc3ncccc3o2)c1O | 23.5% (inactive) | –
40 | CCCc1c(C(=O)O)cnn1-c1ccc(Cl)cc1 | – | 20 µM (active)
41 | CS(=O)(=O)N(CC(=O)N1CCN(c2cccc(Cl)c2)CC1)c1ccccc1 | -13.1% (inactive) | –
42 | Cn1nnnc1SCCNCc1ccc(Cl)c(Cl)c1 | 10.9% (inactive) | –
43 | Cc1ccc(Cc2c(-c3ccco3)nc3ccc(Cl)cn23)cc1 | – | 6.31 µM (active)
44 | Cc1cccc(N2CCN(C3=C(c4ccccc4)C(=O)c4ccccc43)CC2)c1C | 14.2% (inactive) | –
45 | Cc1cc(C=O)c(C)n1-c1ccc(NC2CCCCC2)c([N+](=O)[O-])c1 | – | 35.5 µM (active)
46 | O=C(Cn1cc(SCc2ccccc2)c2ccccc21)N1CCCCC1 | 0% (inactive) | –
47 | CCOC(=O)c1cc(-c2ccccc2)n(CCC(=O)Nc2ccccc2CC)c1C | -0.302% (inactive) | –
48 | COc1cc(C(=O)Nc2ccc(-n3c(C)nc4ccccc4c3=O)cc2)cc(OC)c1OC | 0% (inactive) | –

Row | Compound | growth rescue (activation) | Potency
49 | Cc1cc(NC(=O)c2ccc(-c3ccc(Cl)cc3)o2)cc(-c2nc3ncccc3o2)c1O | 12.2% (inactive) | –
50 | COC(C/C=C/C(=O)[C@@H](C)OCc1ccccc1)OC | – | 20 µM (active)
51 | COc1ccc2[nH]c3c(C)c4cc[n+](C)cc4c(C)c3c2c1 | 0% (inactive) | –
52 | COc1ccccc1CNC(=O)c1cc(-c2cc(F)ccc2OC)n[nH]1 | – | 22.4 µM (active)
53 | CCCSc1nc2sc3c(c2c(=O)n1-c1cccc(Br)c1)CC(C)(C)OC3 | 5.65% (inactive) | –
54 | COc1ccc(-c2onc(C)c2C)cc1S(=O)(=O)NCCc1ccccc1 | – | 15.8 µM (active)
55 | Cc1ccc(C)c(N2CCN(c3ccc4cc(S(=O)(=O)N5CCC(C)CC5)ccc4n3)CC2)c1 | 5.06% (inactive) | –
56 | NS(=O)(=O)c1ccc(NC(=O)C(=O)Nc2ccc3nc4n(c(=O)c3c2)CCCCC4)cc1 | 13.4% (inactive) | –
57 | CCCOc1ccc(C2c3c(-c4ccccc4O)n[nH]c3C(=O)N2Cc2cccnc2)cc1 (stereo not given) | -2.59% (inactive) | –
58 | COc1ccc(S(=O)(=O)Nc2cc3c(C(=O)OC(C)C)c(C)oc3c3ccccc23)cc1 | 14.5% (inactive) | –
59 | COc1ccc(Cc2nnc(SCC(=O)c3cccc([N+](=O)[O-])c3)n2C)cc1 | -18.2% (inactive) | –
60 | CCCCN1CC(c2nc3ccccc3n2CCCCOc2ccc(C)cc2C)CC1=O (stereo not given) | -86.6% (inactive) | –
61 | COc1ccc(CCNc2cc(C)nc3c(-c4ccc(Cl)cc4)c(C)nn23)cc1OC | – | 20 µM (active)
62 | COc1ccc(Nc2cc(Cl)ccc2C(=O)O)cn1 | – | 10 µM (active)
63 | COC(=O)c1sc(N)c(C(=O)OC)c1COC(=O)CNS(=O)(=O)c1ccc(C)cc1 | 17.9% (inactive) | –
64 | CCOC(=O)c1c(C)[nH]c(C)c1S(=O)(=O)NCC(=O)NCc1cccc(C)c1 | -15.8% (inactive) | –
65 | CCOc1ccccc1C(=O)NC1(C(F)(F)F)C(=O)Nc2c1c(=O)[nH]c(=O)n2-c1ccc(F)cc1 (stereo not given) | 1.7% (inactive) | –
66 | CS(=O)(=O)N(CC(=O)Nc1ccc(F)cc1)C1CCCCC1 | 14.6% (inactive) | –
67 | Cc1ccccc1OCC(=O)NCC(=O)OCC(=O)c1ccc2ccccc2c1 | -10.9% (inactive) | –
68 | CC(C)Oc1c(Br)cc(Br)cc1/C=N/NC(N)=S | 18% (inactive) | –
69 | CC(=O)c1ccc(NC(=O)c2nc3nc(C)cc(C(F)F)n3n2)cc1 | 21.4% (inactive) | –
70 | O=C(c1ccccc1)c1ccc2nc(N3CCCCC3)c3nncn3c2c1 | – | 20 µM (active)
71 | Cc1ccn2c(Nc3ccc4c(c3)OCCO4)c(-c3ccc(C)s3)nc2c1 | -8.94% (inactive) | –
72 | COc1ccc(C2=NC(c3ccncc3)=Nc3ccc(Br)cc3N2)cc1 | -1.4% (inactive) | –

Row | Compound | growth rescue (activation) | Potency
73 | COc1ccc(NC(=O)CSc2ncnc3[nH]ncc23)cc1 | -35.9% (inactive) | –
74 | O=C(NNC1CC(=O)N(c2cccc(Cl)c2)C1=O)c1cccnc1 (stereo not given) | -2.69% (inactive) | –
75 | CN(C)C(CNC(=O)CCCOc1ccccc1)c1ccco1 (stereo not given) | 8.75% (inactive) | –
76 | O=C(COc1ccccc1Cl)Nc1ccc2nc(SCC(=O)N3CCCC3)sc2c1 | 5.47% (inactive) | –
77 | CC1=C(c2ccc(C)c(C)c2)S(=O)(=O)NC1=NCc1ccccc1Cl | -4.02% (inactive) | –
78 | Nc1c(Cl)cc(-c2csc(N3CCCC3c3nc4cc(Cl)c(Cl)cc4n3CCOCCO)n2)cc1Cl (stereo not given) | 0% (inactive) | –
79 | CCOC(=O)c1ccc(NC(=O)c2c(NCc3cccs3)sc3c2CCCC3)cc1 | 29.4% (inactive) | –
80 | CCOc1ccc(CNC(=O)c2ccc3c(c2)nnn3C2CCCC2)cc1 | 21.2% (inactive) | –
81 | CCC(=O)N1CCc2cc(Br)cc(S(=O)(=O)CCC(=O)NCc3ccccc3OC)c21 | 2.93% (inactive) | –
82 | Cc1ccc(NC(=O)C2CCN(S(=O)(=O)c3cc(-c4noc(C)n4)ccc3C)CC2)c(C)c1 | -6.47% (inactive) | –
83 | COc1cccc(N2CCN(C3CC(=O)N(c4ccc(Cl)cc4)C3=O)CC2)c1 (stereo not given) | 9.45% (inactive) | –
84 | O=C(NC1CCCCC1)c1ccc(Cn2c(SCc3ccccc3)nc3cccnc32)cc1 | -3.95% (inactive) | –
85 | CCOC(=O)c1c(S(=O)(=O)NCC(=O)Nc2ccc(Cl)c(C(F)(F)F)c2)c(C)n(C)c1C | -5.08% (inactive) | –
86 | CCCCN(C(=O)CSCC(=O)Nc1ccc(OC)cc1)c1c(N)n(CCC)c(=O)[nH]c1=O | 13.8% (inactive) | –
87 | CCn1c(CN2C(=O)CSc3ccccc32)n[nH]c1=S | -24.2% (inactive) | –
88 | O=S(=O)(NC1CC2CCC1C2)c1ccc(Cl)cc1 (stereo not given) | – | 7.08 µM (active)
89 | O=C(CSc1nccn1-c1ccc(F)cc1)Nc1cccc2ccccc12 | – | 17.8 µM (active)
90 | O=S1(=O)CCOC[C@H](Cc2ccccc2)N1Cc1ccccc1Br | 11.1% (inactive) | –
91 | COc1cccc(NC(=O)Cn2c(=O)cc(C)c3c(C)nn(-c4cccc(F)c4)c32)c1 | 3.17% (inactive) | –
92 | CCCCCCCCCCCCN1C(=O)CSC1c1cccnc1 (stereo not given) | – | 20 µM (active)
93 | COc1cccc(CNC(=O)C(=O)NCC(c2cccs2)S(=O)(=O)c2ccccc2)c1 (stereo not given) | -8.15% (inactive) | –
94 | CCCCCn1c(=O)c(C(=O)OCC)c(Cl)c2ccccc21 | -8.57% (inactive) | –
95 | Cc1ccc2nc(-c3ccccc3)c(CC3CCCCC3)n2c1 | 0% (inactive) | –
